# Reference: PubChem BioAssay (NCI)
# About 83,000 compounds went through this panel and 20% of them were active in at least one assay; those are over-represented in the sample as a whole.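 Cells were grown in 96-well plates and exposed to the test compound at a single concentration for 48 hours; results are reported as percent growth, with values below 10 considered active.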 Values without a mark were called inactive. The source made the active and inactive calls.
# Tested on: LOX IMVI melanoma
# Experiment: NCI-60 one-dose screen, 48 h (100 = growth as untreated, 0 = no growth, -100 = all killed)
# Conditions: 10 µM unless noted
# Method: Growth inhibition of the LOX IMVI human tumor cell line is measured as a screen for anti-cancer activity. Cells are grown in 96 well plates and exposed to the test compound for 48 hours. Compounds are tested at a single concentration, which is 10^-5 M for most compounds. The reported endpoint is percent growth (GI% or GIPRCNT), where numbers from 0 - 100% represent growth inhibition, and numbers from -100% - 0 represent cell death. For example, a value of 40 represents 60% growth inhibition. A value of 0 means no net growth occurred over the course of the experiment. A value of -40 indicates 40% of cells at the beginning of the experiment died by the end of the experiment. A value of -100 means all cells are dead at the end of the experiment.
# NCI-60 Human Tumor Cell Lines Screen was performed using the standard one-dose NCI protocol, which is described in more detail at https://dtp.cancer.gov/discovery_development/nci-60/default.htm.
# Compounds with GIPRCNT values below 10 were considered active. Activity score was based on GIPRCNT using the following formula: […]
# Score is 0 for GIPRCNT values of 100 or above, 50 for GIPRCNT values of 0, and 100 for GIPRCNT values of -100.
row,Structure (SMILES),growth
1,CCN(CC)CCOC(=O)C(OC(C)C)(c1ccccc1)c1ccccc1,96.7%
2,CC[C@H](C)[C@H](NC(=O)C12CC(NC(C)=O)(C1)C2)C(=O)N(C)[C@H](C[C@@H](OC(C)=O)c1nc(C(=O)N[C@@H](Cc2ccccc2)C[C@H](C)C(=O)OC)cs1)C(C)C,16.5%
3,O=C(c1ccccc1O)c1[nH]c(Cl)c(Cl)c1-n1c(C(=O)c2ccccc2O)cc(Cl)c1Cl,10.5%
4,CC1(C)[C@H](O)[C@H](F)C[C@@]2(C)Oc3ccc(C(=O)Nc4ccc5c(c4)NC(=O)C54CCN(CCCCC#N)CC4)cc3C[C@H]12,7.04% (active)
5,CN1CCC(c2c[nH]c3ccccc23)C1 (stereo not given),88.2%
6,CC12CC(=O)C3(SC#N)C(CCC4=CC(=O)CCC43C)C1CCC2=O (stereo not given),80.8%
7,O=C(O)c1c(Cl)n(Cc2ccc(O)cc2)c2ccc(O)cc12,98.8%
8,Cn1cc(-c2csc(-c3cn(CCN4CCOCC4)c4ccccc34)n2)c2cccnc21,67.1%
9,Cc1ccc(Nc2nc3c(s2)C2=CC[C@@H]4[C@H](CC[C@]5(C)C(=O)CC[C@@H]45)[C@@]2(C)CC3)cc1,21.3%
10,CCNc1nc(Cl)nc(NCC)n1,97.9%
11,Cc1ccc(S(=O)(=O)F)cc1C(=O)O,102%
12,COC(=O)[C@@H](C)C[C@H](Cc1cn(C)c2ccccc12)NC(=O)c1csc([C@@H](C[C@H](C(C)C)N(C)C(=O)[C@@H](NC(=O)[C@H]2CCCCN2C)C(C)C)OC(C)=O)n1,19.1%
13,CCOP(=O)(Nc1ccc2c(c1)/C(=N/NC(N)=S)c1ccccc1-2)OCC,88.9%
14,CCCC(C)C1(CC)C(=O)NC(=O)N(C)C1=O (stereo not given),98.6%
15,CC[C@H](C)[C@H](NC(=O)c1cccn1C)C(=O)N(C)[C@H](C[C@@H](OC(C)=O)c1nc(C(=O)N[C@@H](Cc2ccccc2)C[C@H](C)C(=O)OC)cs1)C(C)C,15.2%
16,COc1cc([C@@H]2c3cc4c(cc3[C@H](OC(C)=O)[C@H]3COC(=O)[C@@H]23)OCO4)cc(OC)c1OC,27.3%
17,CS(=O)(=O)CCN1CC2CCCC(C2)C1,104%
18,CC1CN1CCCCN1CC1C (stereo not given),101%
19,O=C1N[C@@H]2[C@@H](O)[C@@H](O)[C@H](O)C[C@H]2c2cc3c(c(O)c21)OCO3,-48.8% (active)
20,COP(=S)(N1CC1)N1CC1,104%

row,Structure (SMILES),growth
1,CCCC[C@H](NC(=O)[C@H]1CCCCN1C)C(=O)N(C)[C@H](C[C@@H](OC(C)=O)c1nc(C(=O)N[C@@H](Cc2ccccc2)C[C@H](C)C(=O)OCC)cs1)C(C)C,17.9%
2,C/C(=C\c1ccn(-c2ccc(N)cc2)n1)[C@@H]1C[C@@H]2O[C@]2(C)CCC[C@H](C)[C@H](O)[C@@H](C)C(=O)C(C)(C)[C@@H](O)CC(=O)O1,29.5%
3,COc1cccc(/C=C/[N+](=O)[O-])c1,-80.6% (active)
4,COC(=O)[C@@H](C)C[C@H](Cc1ccccc1)NC(=O)c1csc([C@@H](C[C@H](C(C)C)N(C)C(=O)[C@@H](NC(=O)[C@H]2CCCCN2C)C2CC2)OC(C)=O)n1,8.42% (active)
5,Fc1ccc(C2=CCNCC2)cc1,90.1%
6,NC(=S)c1cn(C2OC(CO)C(O)C2O)c2ncnc(N)c12 (stereo not given),-22.9% (active)
7,COC(=O)[C@@H](C[C@H](Cc1ccccc1)NC(=O)c1csc([C@@H](C[C@H](C(C)C)N(C)C(=O)[C@@H](NC(=O)[C@H]2CCCCN2C)C(C)C)OC(C)=O)n1)NC(=O)OCc1ccccc1,14.7% [9.5 µM]
8,COC(=O)[C@@H](C)C[C@H](Cc1ccccc1)NC(=O)c1csc([C@@H](C[C@H](C(C)C)N(C)C(=O)C2(NC(=O)[C@H]3CCCCN3C)CCC2)OC(C)=O)n1,12.7%
9,COc1cccc2c1c(C(=O)C(=O)Nc1cc(C)no1)cn2Cc1ccc(F)cc1,56.1%
10,C=CC[Se]C(=O)c1ccccc1OC(C)=O,21.7%
11,Cc1ccc(C(=O)NCCCOc2ccc(N3C(N)=NC(N)=NC3(C)C)cc2Cl)cc1S(=O)(=O)F,26.7%
12,CO[C@H]1CC[C@@]2(C)C(=CC[C@@H]3[C@@H]2CC[C@]2(C)C(=O)C(=O)C[C@@H]32)C1,92.5%
13,ClCCN(CCCl)Cc1ccc(Nc2ccnc3cc(Cl)ccc23)cc1,20.1%
14,O=c1[nH]c2ccc([N+](=O)[O-])cc2c(=O)o1,99.9%
15,Clc1ccc(N2COOC3(OOC2)C2CC4CC(C2)CC3C4)cc1,-83.1% (active)
16,CC(=O)[C@H]1CC[C@H]2[C@@H]3CC[C@H]4C[C@H](N)CC[C@]4(C)[C@H]3CC[C@]12C,69.4%
17,Oc1c(O)c(Cl)c(Cl)c(Cl)c1Cl,24.4%
18,CN(CCCCN(C)CCOS(C)(=O)=O)CCOS(C)(=O)=O,58%
19,CCN1C(=O)C(=C/C=C/c2ccccc2)C(=O)N(CC)C1=O,17%
20,O=C(CC1(O)C(=O)N(Cc2ccccc2)c2ccc(Br)cc21)c1ccc(C(=O)NCC2CCC3(CC2)OOC2(CCCCC2)OO3)cc1 (stereo not given),-79.7% (active)
